# From PubChem BioAssay
# SMARCA2 act – activators of SMARCA2 function; MG213 cells, MMTV-luciferase reporter, dexamethasone, overnight; activation, % at 9.1 µM; 370,000 tested, 1% active; AID 652017; in the data active = activation above about 7.8%;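 also: 0% = vehicle wells and 100% = reference activator wells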
# hcDAF-12 act – activates DAF-12 receptor from parasite H. contortus; HEK293 hcDAF-12 lit1-tk-luc reporter, luminescence; 0% DMSO, 100% Δ7-dafachronic acid; activation, % at 6.8 µM; 370,000 tested, 1.4% active; AID 652067;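 active = activation above the mean of all tested compounds plus 3 SD, cut at about 5.5% in these data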;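 also: 100% = response to 3 µM Δ7-dafachronic acid high control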
# DAX1 inh-1 – inhibitors of DAX1 repression of SF-1 activated StAR promoter; HEK293T StAR-luciferase reporter, SF-1/DAX-1 repression relief; AID 652010; 370,000 tested, 1.1% active; inhibition, % at 6.8 µM;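 active = inhibition above the mean over all tested compounds plus 3 SD, cut at about 3.6% in these data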;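 also: 0% = DAX-1 cells with DMSO and 100% = cells lacking DAX-1 with DMSO; higher inhibition means more luminescence from relief of DAX-1 repression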
# DAX1 inh-2 – inhibits human nuclear receptor DAX1; P51843; HEK293 Gal4-DAX1 luciferase reporter, luminescence; inhibition, % at 6.75 µM; 340,000 tested, 0.99% active; AID 504766;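 active = inhibition above the mean over all tested compounds plus 3 SD, cut at about 4.2% in these data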;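 also: 0% = DAX1-transfected cells with DMSO and 100% = empty-vector control cells with DMSO; inhibition shows as a rise in luminescence from relieved DAX1 repression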
# hgDAF-12 ag – agonists of H. glycines DAF-12 nuclear receptor. 370,000 tested, 1.8% active. AID 687014. activation, % at 6.8 µM. HEK293 GAL4-hgDAF12 UAS-luciferase reporter, agonist luminescence; normalized to butyrate control;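 active = activation above a cutoff set at the mean of all screened compounds plus 3 SD, cut at about 10% in these data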;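 also: 0% = DMSO wells and 100% = sodium butyrate wells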
# ssDAF-12 act – activates DAF-12 receptor from parasite S. stercoralis | HEK293 ssDAF-12/GRIP1 lit1-tk-luc reporter, luminescence; % of 3 µM dafachronic acid response | activation, % at 6.8 µM | 370,000 tested, 1% active;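 active = activation above the mean over all tested compounds plus 3 SD, cut at about 0.9% in these data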;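 also: 0% = DMSO-only wells and 100% = 3 µM delta7-dafachronic acid wells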
# hgDAF12 conf – hgDAF-12 agonism, confirmation assay; HEK293 GAL4-hgDAF12 luciferase reporter, agonist mode; percent of butyrate response; activation, % at 6.8 µM; 3,300 tested, 80% active; shares compounds with hgDAF-12 ag;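 active = mean activation over triplicate wells above the hit cutoff derived from the earlier primary screen, cut at about 11% in these data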;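 also: 0% = DMSO low control and 100% = 2 mM sodium butyrate high control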
# LXRb DAF12 ctr – LXR-beta agonism as DAF-12 counter-screen. activation, % at 6.8 µM. shares compounds with hgDAF-12 ag. HEK293 Gal4-LXR luciferase reporter, 24 h. 3,300 tested, under 10 active;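 active = mean activation of the triplicate above a set limit carried over from the primary screen, none filed active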
# Target sequence (P55055 whole entry, looked up, the tested form may be a part): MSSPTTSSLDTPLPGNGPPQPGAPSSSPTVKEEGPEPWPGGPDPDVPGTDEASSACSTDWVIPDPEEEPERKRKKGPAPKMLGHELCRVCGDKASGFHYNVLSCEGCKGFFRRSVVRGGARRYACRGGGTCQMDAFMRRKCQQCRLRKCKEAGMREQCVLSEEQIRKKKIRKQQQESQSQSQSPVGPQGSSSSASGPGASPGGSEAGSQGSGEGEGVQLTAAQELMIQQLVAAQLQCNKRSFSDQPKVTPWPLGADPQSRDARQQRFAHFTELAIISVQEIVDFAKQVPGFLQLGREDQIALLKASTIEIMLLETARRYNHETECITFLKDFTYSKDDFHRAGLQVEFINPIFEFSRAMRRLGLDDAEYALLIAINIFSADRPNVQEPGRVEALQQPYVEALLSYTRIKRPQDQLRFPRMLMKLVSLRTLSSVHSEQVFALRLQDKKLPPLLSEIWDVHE
# Active calls of the source: *; nt = not tested or not shown. A selection: hits, their analogues and other compounds. The true share with any hit is near 4.8%.
SMILES,SMARCA2 act,hcDAF-12 act,DAX1 inh-1,DAX1 inh-2,hgDAF-12 ag,ssDAF-12 act,hgDAF12 conf,LXRb DAF12 ctr
CSCCNC(=O)c1ccc(C(C)(C)C)cc1,5,4,3,0,16*,1.1*,16*,1
C(=N\Nc1nc2ccccc2[nH]1)/c1c[nH]c2ccccc12,0,0,-1,-2,-4,-1,nt,nt
CN(C)c1ccc(N/C=C/C(=O)C(C)(C)C)cc1,1,1,0,0,1,-1,nt,nt
CC(C)N(CCO)C(=O)CCc1nnc(CCCc2ccccc2)o1,2,1,0,3,2,-1,nt,nt
O=C(CSc1ncccn1)Nc1ccc2c(c1)OCO2,-1,1,0,0,0,0,nt,nt
COc1ncccc1-c1nnn(-c2ccc(C)cc2)n1,5,3,2,1,17*,0,17*,1
C=CCNC(=O)CN(C(=O)Cc1ccc(Cl)nc1)c1cccc(Br)c1,-2,-2,0,nt,2,-2,nt,nt
Cc1ccc(OCc2nnc(SCC(=O)Nc3ccc(S(=O)(=O)Nc4cc(C)nc(C)n4)cc3)n2Cc2ccco2)cc1,-5,-2,-1,nt,-2,-2,nt,nt
Cc1ccc(NC(=O)CN2CCC(NC(=O)c3cccc(F)c3)CC2)cc1C,-1,-1,0,4,-2,-2,nt,nt
Cc1cc2c(c(=O)o1)[C@@]1(C(=O)Nc3ccccc31)C1=C(CCCC1=O)O2,1,2,-1,nt,2,-1,nt,nt
CCC(=O)Nc1ccc2c(c1)C(=O)c1ccccc1C2=O,5,6.4*,3.8*,2,13*,1,16*,1
CC1(C)CC(=O)N(CC(=O)N2CCN(c3cccc(C(F)(F)F)c3)CC2)c2ccccc2S1(=O)=O,-7,-2,-1,nt,-2,-2,nt,nt
COC[C@@H]1CCCN1c1ccc2c(c1)OCCCN(C1CC1)S2(=O)=O,-1,-2,-1,nt,1,-1,nt,nt
Cc1ccn2cc(-c3cccc(NS(C)(=O)=O)c3)nc2c1,6,0,2,1,14*,0,11*,0
Fc1ccccc1CSc1nnc(-c2ccccc2)o1,4,2,2,3,18*,0,14*,1
CC1CCc2c(C(=O)NCc3ccccn3)csc2C1 (configuration not stated),3,4,2,1,17*,-1,7,0
O=C(N/N=C/c1ccccn1)c1c[nH]c2ccccc12,3,4,1,3,15*,0,13*,1
CC1CCc2c(C(=O)Nc3ccccn3)csc2C1 (configuration not stated),3,3,3,3,17*,0,12*,1
O=C(NC(=S)Nc1ccc(F)cc1)c1ccc2c(c1)OCCO2,4,4,3.7*,3,17*,0,11*,1
Oc1[nH]c2ccccc2c1C1=NCCCC1,-1,-1,0,1,-1,-1,nt,nt
O=C(NCCc1ccccc1)Nc1ccc2c(c1)OCO2,7.8*,3,3,2,16*,1,17*,1
CCn1c(SCc2nc3ccccc3s2)nnc1-c1cccs1,3,5,0,1,9,0,nt,nt
Clc1ccccc1N1CCN(C2=Nc3ccccc3Sc3ccccc32)CC1,-3,-4,-2,nt,-7,-2,nt,nt
O=C(COC(=O)c1ccc(Sc2ncn[nH]2)c([N+](=O)[O-])c1)Nc1ccc(Cl)c(Cl)c1,0,0,1,nt,0,-2,nt,nt
CCN(CC)C(=O)CC[C@H]1CC[C@]2(CCCN(Cc3ccc(Br)cc3)C2)O1,0,0,0,nt,-1,-2,nt,nt
SMILES,SMARCA2 act,hcDAF-12 act,DAX1 inh-1,DAX1 inh-2,hgDAF-12 ag,ssDAF-12 act,hgDAF12 conf,LXRb DAF12 ctr
CCOC(=O)C1=C(C(=O)OCC)C2N(Cc3ccc(C#N)cc3)c3ccccc3[C@@]23C[C@@H](C(=O)OC)N(S(=O)(=O)c2ccccc2)C3=N1 (some centres not stated),-4,1,-1,nt,2,-1,nt,nt
Cc1cccc(CCNC(=O)c2ccc(Sc3ccccc3Cl)c([N+](=O)[O-])c2)c1,4,-3,-1,nt,-1,-1,nt,nt
CC(C)C(=O)Nc1nc2cc3c(cc2s1)OCCO3,-2,4,1,-3,13*,-1,7,1
CC1CCc2nc3sc4c(c3c(N)c2C1)CCCC4 (configuration not stated),5,-1,3,-1,14*,0,11*,0
CCc1ccc(NC(=S)NC(=O)CC(C)C)cc1,2,3,2,3,15*,0,12*,0
O=C(Nc1ccc2c(c1)OCO2)OC1CCC12CCCCC2 (configuration not stated),2,0,3,nt,15*,0,13*,0
C(=N\N=C\c1cccs1)/c1cccs1,8,5,3.9*,2,14*,-1,15*,1
C/C(=N/NC(=O)c1cc(C2CC2)[nH]n1)c1cccs1,5,5.7*,3.8*,-2,15*,0,9,1
O=C(CN1CCCc2ccccc21)NCc1ccccc1F,-1,2,0,nt,8,0,nt,nt
Cc1cccc(C(=O)NNC(=O)c2cccc(C)c2)c1,-2,0,0,0,1,-1,nt,nt
CCc1ccc(OCc2ccc(C(=O)OC)o2)cc1,2,4,1,4,17*,-1,14*,1
N[C@@H](Cc1ccc(O)c(O)c1)C(=O)O,-3,-1,0,2,-1,-1,nt,nt
C/C(CCc1ccc2c(c1)OCO2)=N\NC(=O)c1ccccc1Cl,1,3,1,2,2,-1,nt,nt
O=C(Nc1ccc(F)cc1)Nc1nc2ncccn2c1-c1ccc(F)cc1,-1,-3,0,nt,0,-1,nt,nt
CN(Cc1ccccc1)C(=O)OCc1cn(Cc2ccccc2)nn1,-2,-1,0,nt,-2,-2,nt,nt
CCS(=O)(=O)c1ccc(C=NNc2nc3ccccc3o2)cc1,4,4,3,2,21*,0,15*,1
CCOc1ccc2nc(NC(=O)Nc3ccccc3)sc2c1,2,2,2,4.5*,15*,-1,16*,1
N/C(=N\C(=S)Nc1ccccc1)c1ccccc1,4,6.0*,2,4.7*,16*,0,17*,1
CCc1ccc(NC(=O)Nc2cccc(OC)c2)cc1,4,0,2,1,18*,-1,15*,0
